Laboratory results reported in a collection of fitness landscapes (doi:10.1126/science.1257360).
In all, about 140,000 sequences were measured (“enrichment ratio after two sorts for PhoP signalling”: median about 0, highest 2% from about 11 on). Only a selection was taken, and the highest values are over-represented in it overall.

B1: PhoQ; a variant is named by its letters at X, in order, P23837 (parent)
chain: MKKLLRLFFPLSLRVRFLLATAAVVLVLSLAYGMVALIGYSVSFDKTTFRLLRGESNLFYTLAKWENNKLHVELPENIDKQSPTMTLIYDENGQLLWAQRDVPWLMKMIQPDWLKSNGFHEIEADVNDTSLLLSGDHSIQQQLQEVREDDDDAEMTHSVAVNVYPATSRMPKLTIVVVDTIPVELKSSYMVWSWFIYVLSANLLLVIPLLWVAAWWSLRPIEALAKEVRELEEHNRELLNPATTRELTSLVRNLNRLLKSERERYDKYRTTLTDLTHSLKTPLXXLQXXLRSLRSEKMSVSDAEPVMLEQISRISQQIGYYLHRASMRGGTLLSRELHPVAPLLDNLTSALNKVYQRKGVNISLDISPEISFVGEQNDFVEVMGNVLDNACKYCLEFVEISARQTDEHLYIVVEDDGPGIPLSKREVIFDRGQRVDTLRPGQGVGLAVAREITEQYEGKIVAGESMLGGARMEVIFGRQHSAPKDE

Variants of: B1
Assay: enrichment ratio after two sorts for PhoP signalling (ratio (wild type AVST 3.29)); higher = more functional
Conditions: with PhoP (E. coli)

Compared with AEAN, ITKR is lower in enrichment ratio: 28.2 for the first, ≤ 0.25 for the second.

SVFT and VISK cannot be ordered by enrichment ratio: ≤ 0.25 for the first, ≤ 0.25 for the second.

LWWA and NMII cannot be ordered by enrichment ratio: ≤ 0.25 for the first, ≤ 0.25 for the second.

TPVN and FWRY cannot be ordered by enrichment ratio: ≤ 0.25 for the first, ≤ 0.25 for the second.

SCFG and ITNE cannot be ordered by enrichment ratio: ≤ 0.25 for the first, ≤ 0.25 for the second.

TRFM and GRSR cannot be ordered by enrichment ratio: ≤ 0.25 for the first, ≤ 0.25 for the second.

PKLW and ECFL cannot be ordered by enrichment ratio: ≤ 0.25 for the first, ≤ 0.25 for the second.

Going from NQDT to AEAA, the enrichment ratio rises from ≤ 0.25 to 12.1.

Going from AEGY to AEAD, the enrichment ratio falls from 43.4 to ≤ 0.25.

Going from AEYY to AENY, the enrichment ratio rises from ≤ 0.25 to 5.26.

AEYQ and SGEP cannot be ordered by enrichment ratio: ≤ 0.25 for the first, ≤ 0.25 for the second.

INCT and NFHN cannot be ordered by enrichment ratio: ≤ 0.25 for the first, ≤ 0.25 for the second.

NMVN and DKLH cannot be ordered by enrichment ratio: ≤ 0.25 for the first, ≤ 0.25 for the second.

PNLH and ANFC cannot be ordered by enrichment ratio: ≤ 0.25 for the first, ≤ 0.25 for the second.

Going from ANTK to ANTI, the enrichment ratio rises from ≤ 0.25 to 11.4.

Going from ANTH to ANTE, the enrichment ratio falls from 6.44 to ≤ 0.25.

First: ANTC
Second: ANTS
The enrichment ratio of the first is higher: 63 for the first, 21.1 for the second.

First: ANTR
Second: ANTA
The enrichment ratio of the first is lower: ≤ 0.25 for the first, 19.3 for the second.

Going from ANTD to ANNK, the enrichment ratio rises from ≤ 0.25 to 0.253.

Compared with ANTG, MYDG is lower in enrichment ratio: 1.58 for the first, ≤ 0.25 for the second.

PVQS and RRVW cannot be ordered by enrichment ratio: ≤ 0.25 for the first, ≤ 0.25 for the second.

HRAN and KEHR cannot be ordered by enrichment ratio: ≤ 0.25 for the first, ≤ 0.25 for the second.

Compared with SANM, NAVG is lower in enrichment ratio: 9.22 for the first, ≤ 0.25 for the second.

EVLL and KQMR cannot be ordered by enrichment ratio: ≤ 0.25 for the first, ≤ 0.25 for the second.

First: SEIQ
Second: SEFQ
The enrichment ratio of the first is higher: 22.9 for the first, 6.8 for the second.

First: YTIQ
Second: MEIQ
The enrichment ratio of the first is lower: ≤ 0.25 for the first, 19.4 for the second.

First: MMIQ
Second: STIQ
The enrichment ratio of the first is lower: ≤ 0.25 for the first, 14 for the second.

Going from MDIQ to SEIE, the enrichment ratio falls from 0.654 to ≤ 0.25.

KYIQ and EGNN cannot be ordered by enrichment ratio: ≤ 0.25 for the first, ≤ 0.25 for the second.

Going from NRRY to THCI, the enrichment ratio rises from ≤ 0.25 to 7.06.

ANVR and HNSH cannot be ordered by enrichment ratio: ≤ 0.25 for the first, ≤ 0.25 for the second.

HYAD and LNEM cannot be ordered by enrichment ratio: ≤ 0.25 for the first, ≤ 0.25 for the second.

KKNT and KECN cannot be ordered by enrichment ratio: ≤ 0.25 for the first, ≤ 0.25 for the second.

First: GMLN
Second: FQCN
The enrichment ratio of the first is higher: 0.729 for the first, ≤ 0.25 for the second.

Compared with FNCN, SECN is higher in enrichment ratio: ≤ 0.25 for the first, 23.5 for the second.

Compared with GMCN, GTCN is lower in enrichment ratio: 13.6 for the first, 3.53 for the second.

Compared with SELN, FCCN is lower in enrichment ratio: 8.08 for the first, ≤ 0.25 for the second.

First: FECN
Second: SNCN
The enrichment ratio of the first is higher: 13 for the first, 7.42 for the second.

First: TECN
Second: KSEA
The enrichment ratio of the first is higher: 60.8 for the first, ≤ 0.25 for the second.

VGRD and RFAS cannot be ordered by enrichment ratio: ≤ 0.25 for the first, ≤ 0.25 for the second.

LNVE and GWCA cannot be ordered by enrichment ratio: ≤ 0.25 for the first, ≤ 0.25 for the second.

ACRC and RCNS cannot be ordered by enrichment ratio: ≤ 0.25 for the first, ≤ 0.25 for the second.

Compared with FSFI, IGKY is lower in enrichment ratio: 0.694 for the first, ≤ 0.25 for the second.

Compared with SSNS, MECN is higher in enrichment ratio: 0.835 for the first, 12.6 for the second.

VECN and DCCN cannot be ordered by enrichment ratio: ≤ 0.25 for the first, ≤ 0.25 for the second.

Compared with FELN, QECN is lower in enrichment ratio: 13.7 for the first, 9.04 for the second.

Going from NECN to TCCN, the enrichment ratio rises from ≤ 0.25 to 17.6.

Going from FEWI to FELA, the enrichment ratio rises from ≤ 0.25 to 2.53.

MPYN and DKHY cannot be ordered by enrichment ratio: ≤ 0.25 for the first, ≤ 0.25 for the second.

CHTM and NPDP cannot be ordered by enrichment ratio: ≤ 0.25 for the first, ≤ 0.25 for the second.

DDIR and QAWI cannot be ordered by enrichment ratio: ≤ 0.25 for the first, ≤ 0.25 for the second.

First: QAWL
Second: KAWL
The enrichment ratio of the first is higher: 19.9 for the first, ≤ 0.25 for the second.

First: QAWM
Second: NAWL
The enrichment ratio of the first is higher: 10.8 for the first, ≤ 0.25 for the second.

Compared with QAWS, NGDG is lower in enrichment ratio: 18.4 for the first, ≤ 0.25 for the second.

NCII and YKNN cannot be ordered by enrichment ratio: ≤ 0.25 for the first, ≤ 0.25 for the second.

GHVH and HGGE cannot be ordered by enrichment ratio: ≤ 0.25 for the first, ≤ 0.25 for the second.

LYYP and LFEG cannot be ordered by enrichment ratio: ≤ 0.25 for the first, ≤ 0.25 for the second.

Compared with SRSY, SESY is higher in enrichment ratio: ≤ 0.25 for the first, 25.4 for the second.

Going from KQSY to SQSY, the enrichment ratio rises from ≤ 0.25 to 8.96.

First: STSY
Second: NESY
The enrichment ratio of the first is higher: 11.6 for the first, ≤ 0.25 for the second.

First: YTSY
Second: TESY
The enrichment ratio of the first is lower: ≤ 0.25 for the first, 23.2 for the second.

First: GVSY
Second: GESY
The enrichment ratio of the first is lower: ≤ 0.25 for the first, 12.8 for the second.

GEEY and QESY cannot be ordered by enrichment ratio: ≤ 0.25 for the first, ≤ 0.25 for the second.

HTRW and TYTW cannot be ordered by enrichment ratio: ≤ 0.25 for the first, ≤ 0.25 for the second.

RVSE and PWWY cannot be ordered by enrichment ratio: ≤ 0.25 for the first, ≤ 0.25 for the second.

Compared with GELC, IGYI is lower in enrichment ratio: 8.26 for the first, ≤ 0.25 for the second.

YYAS and SPSY cannot be ordered by enrichment ratio: ≤ 0.25 for the first, ≤ 0.25 for the second.

First: SMSY
Second: MKSY
The enrichment ratio of the first is higher: 11.4 for the first, ≤ 0.25 for the second.

Going from SNSY to NMSY, the enrichment ratio falls from 12.8 to ≤ 0.25.

Compared with MESY, SDSY is lower in enrichment ratio: 14.8 for the first, ≤ 0.25 for the second.

Going from MMSY to KYSY, the enrichment ratio falls from 2.46 to ≤ 0.25.

HYIP and DCSH cannot be ordered by enrichment ratio: ≤ 0.25 for the first, ≤ 0.25 for the second.

Compared with TCML, YCML is lower in enrichment ratio: 16.7 for the first, 12.7 for the second.

First: FCML
Second: QPML
The enrichment ratio of the first is higher: 21.1 for the first, ≤ 0.25 for the second.

Going from VCML to YTML, the enrichment ratio falls from 10 to 5.16.

First: FPML
Second: TYML
The enrichment ratio of the first is lower: ≤ 0.25 for the first, 0.784 for the second.

First: FTML
Second: YYML
The enrichment ratio of the first is higher: 12 for the first, ≤ 0.25 for the second.

KCML and YCNL cannot be ordered by enrichment ratio: ≤ 0.25 for the first, ≤ 0.25 for the second.
